# Shown are actives, neighbours in structure and some others; about 18% of the full set was active somewhere.
# Six1-Eya2 inh: qHTS Assay for Inhibitors of the Six1/Eya2 Interaction; Homeobox protein SIX1 (Homo sapiens) + Protein phosphatase EYA2 (Homo sapiens), …; AlphaScreen GST-Six1/His-Eya2 binding, biochemical; hits give low values; activity change, % (no concentration beside the values); 0.56% of 360,000 active; AID 651725, 2012; in the data active = activity change below about -65%; inconclusive = mostly about -30% to -63%
# Target sequence (O00167 whole entry, looked up): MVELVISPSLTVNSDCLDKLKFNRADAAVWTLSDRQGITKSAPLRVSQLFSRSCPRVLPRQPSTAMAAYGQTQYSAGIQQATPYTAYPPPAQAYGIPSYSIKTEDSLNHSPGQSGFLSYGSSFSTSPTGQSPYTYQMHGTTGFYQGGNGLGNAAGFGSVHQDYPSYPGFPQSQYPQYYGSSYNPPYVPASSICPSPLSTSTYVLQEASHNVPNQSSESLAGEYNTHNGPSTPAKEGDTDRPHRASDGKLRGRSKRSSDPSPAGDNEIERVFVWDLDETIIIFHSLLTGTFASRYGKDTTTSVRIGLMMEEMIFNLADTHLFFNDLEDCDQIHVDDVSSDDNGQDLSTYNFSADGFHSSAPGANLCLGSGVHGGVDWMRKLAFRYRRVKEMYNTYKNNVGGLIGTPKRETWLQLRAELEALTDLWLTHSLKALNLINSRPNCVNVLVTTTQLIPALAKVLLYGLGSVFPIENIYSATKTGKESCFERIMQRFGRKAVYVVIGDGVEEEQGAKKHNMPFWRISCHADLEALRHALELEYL
# Target sequence (Q15475 whole entry, looked up): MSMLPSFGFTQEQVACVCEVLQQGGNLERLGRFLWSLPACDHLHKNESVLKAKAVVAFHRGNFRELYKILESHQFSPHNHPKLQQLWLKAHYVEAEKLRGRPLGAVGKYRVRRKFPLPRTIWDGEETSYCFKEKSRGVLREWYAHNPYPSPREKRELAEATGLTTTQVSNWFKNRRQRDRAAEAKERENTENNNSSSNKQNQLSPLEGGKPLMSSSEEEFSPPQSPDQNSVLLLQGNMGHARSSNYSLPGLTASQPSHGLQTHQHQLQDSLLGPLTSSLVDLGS
#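 AlphaScreen luminescence read after one hour at 37 °C in darkness. Pin-transferred compounds met GST-Six1 and His-Eya2 protein (5X stock 250 nM/500 nM) plus glutathione donor and Ni-chelate acceptor beads (5X, 50 ug/mL).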
# DT40 TDP1 no CPT: qHTS for Inhibitors of human tyrosyl-DNA phosphodiesterase 1 (TDP1): qHTS in cells in absence of CPT; Potency, µM (highest dose often 46.2 µM), for inactives: at the highest dose activity change, negative = growth inhibition, actives largely listed as inhibitors; DT40 Tdp1-/- hTDP1 cells, no CPT, ATP luminescence, 48 h; 15% of 420,000 active; note: potency is the fitted concentration of half-maximal effect; nearly all actives have a fitted effect of over 55% in size
#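 Growth of hTDP1-complemented DT40 Tdp1-knockout cells is measured by ATP luminescence after at least 48 hr compound exposure at 37 °C, with DMSO substituting for the 20 nM CPT used in the parallel screen.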
# IL-1B inflam inh: qHTS for Inhibitors of Inflammasome Signaling: IL-1-beta AlphaLISA Primary Screen; activity change, % at 57.5 µM; 4.7% of 360,000 active; THP-1 LPS/ATP IL-1B secretion, AlphaLISA, 16 h; hits give low values; AID 743279, 2014; in the data active = activity change below about -50%; inconclusive = mostly about -30% to -49%
#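 Secreted IL-1B measured by AlphaLISA bead assay after 16 h compound exposure of THP-1 cells; compounds (final up to 57.5 uM) added 1 h before LPS (250 ng/mL) and ATP (1.25 mM) stimulation; lower signal means less secretion.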
# TDP1 inh: qHTS Assay for Inhibitors of Tyrosyl-DNA Phosphodiesterase (TDP1) | Tyrosyl-DNA phosphodiesterase 1 (Homo sapiens), Q9NUW8 | recombinant TDP1, AlphaScreen DNA substrate cleavage | Potency, µM (titrated, usually from 130 µM), inactives show at the top dose activity change, negative = inhibition, actives largely listed as inhibitors | 0.28% of 350,000 active | AID 485290, 2010; note: potency is the fitted concentration of half-maximal effect; nearly all actives have a fitted effect of over 40% in size
#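 Recombinant human Tdp1 (E. coli-expressed, 1 nM final) preincubated with compounds 15 min at room temperature, then 5'-biotin/3'-phosphotyrosine-FITC DNA substrate (15 nM final) added for 5 min. AlphaScreen beads (10 ug/ml final) added 10 min; cleavage lowers signal.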
# DT40 TDP1 CPT: qHTS for Inhibitors of human tyrosyl-DNA phosphodiesterase 1 (TDP1): qHTS in cells in presence of CPT | chicken DT40 Tdp1-/-;hTDP1 cells + 20 nM CPT, ATP luminescence, 48 h | Potency, µM (highest dose often 46.2 µM), without a hit: at the top dose activity change, negative = growth inhibition, hits mostly inhibitors | 12% of 420,000 active | AID 686979, 2013; note: potency is the fitted concentration of half-maximal effect; nearly all actives have a fitted effect of over 55% in size
#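 Chicken DT40 Tdp1-/- cells stably complemented with human TDP1 were seeded at 400 cells/well in medium containing 20 nM camptothecin, exposed to pin-transferred compounds, and grown at 37 °C for at least 48 hr. Viability was read as ATP luminescence.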
# CtBP-E1A blk: qHTS Assay for Inhibitors of the CtBP/E1A Interaction; CtBP / adenovirus E1A interaction (AlphaScreen); AlphaScreen GST-E1A/His-CtBP binding, 1536-well; hits give low values; activity change, % (test concentration not listed); 0.49% of 340,000 active; AID 651724, 2012; in the data active = activity change below about -65%; inconclusive = mostly about -30% to -63%
#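 AlphaScreen with 125 nM GST-E1A and 125 nM His-CtBP (5X stocks) in Tris pH 8.0, 300 mM NaCl, BSA, Tween 20, TCEP. Compounds preincubated 2 h at 37 deg C, then glutathione donor/nickel acceptor beads added for 1 h at 37 deg C in dark.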
# Active calls of the source: *; ? = inconclusive; nt = no result given. Unless noted, calls come from the whole dose curve; as a rule, active = well fitted curve in the direction sought with a large enough effect; inconclusive = small, poorly fitted or top-dose-only effect, or another doubt; inactive = no such curve, though single readings can be large; an effect the other way counts as inactive or inconclusive. % is set by controls: 0 for no effect and ±100 for the full control effect.
SMILES,Six1-Eya2 inh,DT40 TDP1 no CPT,IL-1B inflam inh,TDP1 inh,DT40 TDP1 CPT,CtBP-E1A blk
COC(=O)CC(c1ccc(F)cc1)n1c(C)ccc1C (stereo not drawn),0.0,?,-11.6,5.4%,-1.3%,1.7
O=C1NC2(CCCCC2)C(=O)N1CCS(=O)(=O)Oc1ccccc1,1.8,-14.4%,6.1,-0.5%,1.1%,6.4
CC(=O)c1cccc(NC(=S)NC(=O)c2ccc(C)cc2)c1,-1.9,18.4µM*,-6.5,2.4%,?,3.7
Cc1ccccc1OCCNC(=O)c1ccc2ccccc2n1,18.8,?,17.4,-5.6%,?,18.7
CCOC(=O)c1c(NC(C)=O)sc2c(OCC(O)CN(CC)CC)c(Br)ccc12 (stereo not drawn),12.2,20.6µM*,?,6.3%,?,-8.5
COc1ccc(N/C(=C/[N+](=O)[O-])SC)cc1,3.1,-10.3%,-56.9*,-1.6%,5.4%,-7.4
Nc1ccc2c(O)cc(S(=O)(=O)O)cc2c1,?,-14.5%,10.5,nt,11.5%,?
O=C(CCl)N1N=C(c2ccco2)CC1c1cccs1 (stereo not drawn),-0.7,1.84µM*,-105.5*,4.2%,2.06µM*,-0.7
CCN(CC)CCCNC(=O)C1c2cc(OC)c(OC)cc2C(=O)N(C)C1c1cccs1 (stereo not drawn),-4.9,5.7%,-3.5,1.8%,-4.0%,-8.4
O=C(Nc1ccc2oc(=O)ccc2c1)c1ccc(-c2ccc(Cl)cc2)o1,9.4,-27.0%,14.9,5.5%,-23.2%,3.7
COCc1cc(C)nc(SCC(=O)Nc2nc(C)cs2)c1C#N,-9.7,16.4µM*,-7.8,1.5%,?,3.6
CC(Sc1nnc(-c2ccco2)n1N)C(=O)NCc1ccc2c(c1)OCO2 (stereo not drawn),-0.4,4.0%,-2.2,-6.5%,-10.1%,0.3
CCOc1ccc(OCCCC(=O)N2CCN(S(=O)(=O)c3ccccc3C#N)CC2)cc1,-2.9,?,-51.8*,0.5%,?,-2.7
CCOc1ccc(/C=C/C(O)=C2/C(=O)N(C)C3(C)CC2c2ccccc2O3)cc1OC (stereo not drawn),-0.5,8.2µM*,-100.8*,0.0%,5.8µM*,8.7
CC(=O)Nc1ccc(S(=O)(=O)N(C)CC(=O)OC(C)C(=O)N(C)Cc2ccccc2)cc1 (stereo not drawn),0.3,-4.7%,15.0,0.1%,12.5%,3.1
CC(=O)Nc1ccc(N2CCOCC2)c(Cl)c1,1.0,6.5%,-12.4,-3.5%,-4.0%,1.9
COc1ccc(N2CCN(C(=O)COC(=O)c3oc4ccccc4c3C)CC2)cc1,?,16.4µM*,4.8,5.9%,20.6µM*,-23.4
Cc1sc2nc(CN3CCCCC3)nc(Cl)c2c1C,-8.0,16.4µM*,-102.6*,-5.3%,?,-2.4
Cc1ccc(NC(=O)CCN2C(=O)c3ccccc3Sc3ncccc32)c(Cl)c1,nt,18.4µM*,nt,5.1%,18.4µM*,nt
COc1ccccc1NC(=O)c1ccc2oc(=O)c(S(=O)(=O)c3ccccc3)cc2c1,nt,-2.3%,nt,1.2%,-4.4%,nt
CCOc1ccc2oc(=O)cc(CN3CCN(c4ccc(Cl)cc4)CC3)c2c1,nt,25.9µM*,nt,9.3%,23.1µM*,nt
Cc1ccc(S(=O)(=O)N2CCCCC2)cc1NC(=O)c1ccc2c(=O)n3c(nc2c1)CCCCC3,nt,nt,nt,2.6%,nt,nt
O=C(NCc1cccc(Cl)c1)C1Cc2c(-c3ccccc3Oc3ccccc3)ccnc2O1 (stereo not drawn),-2.2,?,-11.7,nt,23.1µM*,-2.0
Nc1nnc(SCC(=O)OCC(=O)c2ccccc2Br)s1,2.1,?,-27.8,2.5%,25.9µM*,3.4
